Source: PubChem BioAssay (National Center for Advancing Translational Sciences (NCATS))
Giardia killer: Small Molecules that selectively kill Giardia lamblia: qHTS; activity change, % at 7.66 µM, hits read low; Giardia lamblia trophozoite viability; 0.15% of 340,000 active; in the data active means activity change below about -80%; inconclusive means between about -30% and that limit;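 further: parasites exposed to compound for two days anaerobically before the ATP read; on the % scale 0 is the no-effect control and ±100 the full control effect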
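Each well holds 100 Giardia trophozoites and compound. After two days (48 hrs) at 37 deg C in anaerobic conditions, ATP is quantified by luminescence.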
DRD3 agonist: qHTS of D3 Dopamine Receptor Agonist: qHTS; D(3) dopamine receptor (Homo sapiens), P35462; D3R DiscoveRx beta-arrestin cells, luminescence, 90 min; max activation, %; 0.58% of 410,000 active; in the data active means max activation above about 30%; further: 0% is about no effect
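Agonist mode: compounds and dopamine controls were applied to plated cells for 90 min at 37 degrees C after an overnight attachment at 1500 cells/well. Luminescent read-out followed 30 - 60 minutes at room temperature with DiscoveRx detection reagent.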
D3 antag: qHTS of D3 Dopamine Receptor Antagonist: qHTS; 2.5% of 360,000 active; max response, negative = inhibition, %; D3R cells, DiscoveRx beta-arrestin luminescence, antagonist mode; hits give low values; AID 652054, 2013; in the data active means max response below about -50%; inconclusive means no clear call, values can overlap the other calls; further: on the % scale 0 is the no-effect control and ±100 the full control effect
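Cells plated overnight at 1500 cells/well, then exposed to library compounds with dopamine controls for 90 minutes at 37 degrees C. DiscoveRx reagent added for 30–60 minutes at room temperature; luminescence read, quantitative HTS format.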
B2AR arrestin: qHTS assay of beta-arrestin-biased ligands of beta2-adrenergic receptor | Beta-2 adrenergic receptor (Homo sapiens), P07550 | beta-arrestin recruitment to beta2AR, cell-based reporter | Potency, µM (series often up to 46.1 µM), for inactives: at the top dose activation, usual class: activators | 0.02% of 330,000 active | AID 492947, 2010; active means well fitted activation curve with a large enough effect; inconclusive means small, poorly fitted or top-dose-only effect;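 further: potency means the concentration at half of the fitted maximal effect; 0% = DMSO controls and full agonism = EC100 isoproterenol or metaproterenol; nearly all actives have a fitted effect of over 65% in size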
Target sequence (P07550 whole entry, looked up): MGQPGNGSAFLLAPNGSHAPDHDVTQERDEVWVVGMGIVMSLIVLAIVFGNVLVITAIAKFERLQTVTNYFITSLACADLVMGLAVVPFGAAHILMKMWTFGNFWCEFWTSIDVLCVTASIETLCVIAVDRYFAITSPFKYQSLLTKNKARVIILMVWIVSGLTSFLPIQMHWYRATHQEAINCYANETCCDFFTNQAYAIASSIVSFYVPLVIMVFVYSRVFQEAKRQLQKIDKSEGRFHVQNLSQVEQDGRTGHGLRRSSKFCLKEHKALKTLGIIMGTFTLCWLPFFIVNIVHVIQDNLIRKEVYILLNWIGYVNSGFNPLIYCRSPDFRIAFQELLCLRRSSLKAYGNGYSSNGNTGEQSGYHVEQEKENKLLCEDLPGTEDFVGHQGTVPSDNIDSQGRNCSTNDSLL
* marks the source's active call; other numbers are inactive results; ? = inconclusive; · = not tested or not shown; [ ] = another dose, or the depositor's remark. In the library only some 2.8% were active in any assay of this set; here they are far more common.

SMILES	Giardia killer	DRD3 agonist	D3 antag	B2AR arrestin
CCCCOc1ccc(NC(=O)CSc2nnnn2C)cc1	-10	-5	-113*	·
COC(=O)c1ccc(CN2CCCCC2)cc1	64	-24	-56*	-1%
C/C(=N\Nc1cc(N2CCCCC2)nc(C)n1)c1ccc(Br)cc1	?	67*	23	0%
Cc1cc(C2(c3ccc(O)c(C)c3)OC(=O)c3ccccc32)ccc1O	27	-1	17	2%
COc1cc(C(=O)NCC(c2cccs2)N(C)C)cc(Cl)c1OC(C)C (stereo not drawn)	3	-10	-76*	0%
COc1cc(C(C)=O)ccc1OCCN1CCC(Cc2ccccc2)CC1	4	-22	-77*	-1%
CCC(=O)c1ccc(OCC(O)CN2CCc3ccccc3C2)cc1 (stereo not drawn)	14	1	-75*	0%
O=C(O)c1ccc2c(c1)C(=O)N([C@]1(C(=O)O)C[C@H]1c1ccccc1)C2=O	·	·	·	0%
COC1=CC(=O)C=C(OC)C1(O)CC(C)=O	-17	0	-56*	·
Clc1cccc(OCCCN2CCCC2)c1Cl	17	1	-99*	-2%
C#CCN(C[C@@H]1[C@@H](OC(=O)NCC2CCCCC2)[C@@H](OC(=O)NCC2CCCCC2)Cn2c(=O)ccc(=O)n21)S(=O)(=O)c1ccc(C)cc1	·	-7	-81*	·
Cc1cc(F)ccc1NC(=O)C1CCCN(C(=O)c2cnn(-c3ccccc3)c2-n2cccc2)C1 (stereo not drawn)	·	2	·	·
NS(=O)(=O)c1ccc(NNC(=O)c2ccc(Br)o2)c([N+](=O)[O-])c1	5	-17	-65*	-1%
Cc1ccc(C)c(OCCCN2CCCC2)c1	-5	-60	?	0%
CCCCn1c(NC(=S)Nc2ccccc2)nc2ccccc21	15	32*	63	-1%
O=C(CSc1nc2[nH]ncc2c(=O)[nH]1)NCc1ccccc1	-5	-5	-59*	0%
CCC1Nc2ncnc(N3CCCCC3)c2N(Cc2ccccc2)C1=O (stereo not drawn)	44	-8	-13	0%
COc1ccc(OCCCN2CCCC(C)C2)cc1 (stereo not drawn)	3	-15	-60*	0%
COc1ccc(-n2nc(C#N)c(Cl)cc2=O)cc1	14	-13	-104*	0%
CC1(C(=O)NS(=O)(=O)C2CC2)CCCN(C(=O)c2ccc(C(F)(F)F)cc2)C1 (stereo not drawn)	·	3	4	·
CC(=O)Nc1ccc(Nc2nc3ccccc3nc2NS(=O)(=O)c2ccc(Cl)c([N+](=O)[O-])c2)cc1	-15	3	-91*	·
CN(C)CCCNc1nc2cc(-c3cccc(Cl)c3)sc2c(=O)n1C	·	-21	-60*	·
Cc1cccc(C(=O)OCC(=O)NC2CCCCCCC2)c1	-7	5	?	0%
Cc1ccc(NS(=O)(=O)c2cccc(C(=O)NCC(c3cccs3)N(C)C)c2)cc1 (stereo not drawn)	18	-18	-24	0%
COc1ccccc1NS(=O)(=O)c1cc(C(=O)NC2CCN(Cc3ccccc3)CC2)ccc1C	9	-15	-92*	·
SMILES	Giardia killer	DRD3 agonist	D3 antag	B2AR arrestin
CCc1ccccc1NC(=O)[C@H](Cc1ccccc1)N1Cc2ccccc2C1=O	·	8	·	·
CC(=O)N1CCc2cc(S(=O)(=O)NC(Cc3ccccc3)C(=O)Nc3ccc(Cl)cc3)ccc21 (stereo not drawn)	·	-6	·	·
Cc1ccc(OCC(O)CN2CCc3ccccc3C2)c(C)c1 (stereo not drawn)	11	-19	-104*	0%
CC(C)C(=O)NC(c1ccccc1)c1cc([N+](=O)[O-])c2cccnc2c1O (stereo not drawn)	-13	-19	-77*	0%
CC(=O)NC(c1cc(Cl)c2cccnc2c1O)C1CC1 (stereo not drawn)	28	·	·	?
C/C(=N\NC(=O)CN1CCN(S(=O)(=O)c2ccc(C)cc2)CC1)c1cccnc1	7	-17	-52*	0%
Cc1cc(C)c(O)c(CN(C)Cc2cc(Cl)cc(Cl)c2O)c1	-10	41*	17	·
C=C(C)C1CC=C(CN2CCC(C(=O)OCC)CC2)CC1 (stereo not drawn)	-15	-51	-61*	0%
Oc1c(Cl)cc(Cl)cc1C1=NNC(c2ccc(Cl)cc2)C1 (stereo not drawn)	1	-22	-64*	0%
c1ccc(-c2ccc3c(c2)c2c4n3CCN=C4CCC2)cc1	0	-7	-10	-1%
CCN(CC)CCOC(c1ccccc1)c1ccc(C)cc1 (stereo not drawn)	5	-7	-28	1%
